Nrf2 block – blocks Nrf2 signaling; A549 ARE-Fluc reporter, luciferase luminescence, 18-24 h; Potency, µM (doses to about 46 µM), for inactives: at the highest dose activity change, negative = inhibition, hits mostly inhibitors; 2.1% of 360,000 active; AID 504444; further: on the % scale 0 is the no-effect control and ±100 the full control effect; nearly all actives have a fitted effect of over 60% in size
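Reporter: ARE-Fluc in A549. Exposure: 18-24 h, 37 °C, 5% CO2, 5% FBS OPTI-MEM. Readouts: fluorescent cytotoxicity (CellTiter-Fluor), then luminescent Nrf2 signal after BugLite.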
Nrf2 ARE act – Nrf2 pathway activation; AREc32 ARE-luciferase reporter (MCF7-derived line), luminescence, 24 h; Potency, µM (top dose mostly 46.1 µM), inactives show at the highest dose activation, hits mostly activators; 0.31% of 410,000 active; AID 624171; further: % of control where 0% means no effect; nearly all actives have a fitted effect of over 65% in size
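Luciferase luminescence (Steady-Glo, 30 min at room temperature) served as the read-out of ARE activation in AREc32 cells treated with compounds for 24 hr at 37 deg C.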
A549 tox – A549 cytotoxicity, counter-screen for Nrf2 inhibitors; Potency, µM (titrated, usually from 46 µM), for the others: at the highest dose activity change, negative = cytotoxicity, most hits filed as inhibitors; A549 ARE-Fluc cells, CellTiter-Fluor viability, 18-24 h; 0.16% of 390,000 active; further: on the % scale 0 is the no-effect control and ±100 the full control effect
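A549 ARE_Fluc cells in 5% FBS OPTI-MEM were exposed to compounds in concentration-response for 18-24 h at 37 deg C. Viability was read by CellTiter-Fluor fluorescence (Ex 405/Em 525) after 30 min, before the luciferase read.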
Pin1 inhibitor – inhibitors of human Pin1; Pin1 FP peptide displacement, HiFluor488, 10 min; AID 504891; 0.009% of 390,000 active; Potency, µM (titrated, usually from 115 µM), inactives show at the highest dose activity, negative = inhibition, actives largely listed as inhibitors; Q13526; active means well fitted inhibition curve with a large enough effect in the polarisation, with a control signal flat, not every such curve was filed as active; inconclusive means small, poorly fitted or top-dose-only effect, or effect the other way, or a change in a side signal; inactive means no such curve, though single readings can be large or run the other way; the % refers to the polarisation; further: on the % scale 0 is the no-effect control and ±100 the full control effect
Target sequence (Q13526 whole entry, looked up): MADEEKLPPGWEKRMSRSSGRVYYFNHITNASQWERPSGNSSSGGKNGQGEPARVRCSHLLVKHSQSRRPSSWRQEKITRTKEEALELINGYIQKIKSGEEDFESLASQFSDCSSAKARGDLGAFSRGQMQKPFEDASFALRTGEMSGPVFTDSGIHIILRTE
* marks the source's active call; other numbers are inactive results; ? = inconclusive; . = not tested or not shown; ! = not confirmed by another sample; [ ] = dose if it differs, or a comment. Most compounds without a hit are left out; they make up all but 2.2% or so of the library. Unless noted, the call rests on the fitted dose curve; in most records, active means well fitted curve in the direction sought with a large enough effect; inconclusive means small, poorly fitted or top-dose-only effect, or another doubt; inactive means no such curve, though single readings can be large; an effect the other way counts as inactive or inconclusive. Potency means the concentration at half of the fitted maximal effect.

SMILES	Nrf2 block	Nrf2 ARE act	A549 tox	Pin1 inhibitor
Cc1cc2c(s1)c1cnn(Cc3ccc(Cl)cc3)c(=O)c1n2C	3%	.	-6%	42%
COc1ccc(OCC(=O)NNc2c3ccccc3nc3ccccc23)cc1	21µM*	-1%	?	?
CCc1nnc(SC(CC)C(=O)Nc2ccc(OC)c(Cl)c2)c2cc3occc3n12 (stereo not given)	?	6%	-1%	22%
O=C(Nc1cccc(S(=O)(=O)N2CCCCC2)c1)c1cc2ccccc2o1	23µM*	2%	-12%	38%
COc1ccccc1N1CCN(S(=O)(=O)c2ccc3[nH]c4c(c3c2)CCCC4)CC1	23µM*	0%	-12%	8%
Cc1ccc(S(=O)(=O)N2CCN(C(=O)CSC3CCCC3)CC2)c(C)c1	26µM*	-1%	-12%	-2%
c1coc(CNc2ncnc3c2[nH]c2ccccc23)c1	16µM*	.	-3%	16%
Cc1ccc(CNC(=O)CSCc2nc(-c3ccc(Cl)cc3)oc2C)cc1	21µM*	-1%	-8%	3%
CC(C)(C)c1ccc(OCCSc2nc(-c3cccs3)nc3cc(=O)[nH]n23)cc1	-22%	4%	-5%	15%
CCC(C(=O)NC1CCCCC1)n1nc(C)c2sc3ccccc3c2c1=O (stereo not given)	3%	0%	-3%	5%
O=C(NNc1ccccc1Br)C(O)(c1cccc(C(F)(F)F)c1)c1cccc(C(F)(F)F)c1	?	-2%	?	-1%
O=C(CSc1nnc(CCc2ccccc2)n1-c1ccc(Cl)cc1)c1ccccc1	23µM*	4%	?	2%
COc1cc2c(cc1OC)C(c1ccc(-c3ccc(Cl)c(Cl)c3)o1)=NCC2	9.2µM*	3%	.	53%
Cc1nc2oc3ccccc3c(=O)c2cc1C(=O)O	9%	0%	-4%	-6%
COc1ccc(C(=O)Nc2ccc(S(=O)(=O)N(C)c3ccccc3)cc2)cc1	21µM*	5%	-5%	2%
Cc1ccc(F)cc1NC(=O)/C=C/c1ccc(S(=O)(=O)N2CCOCC2)cc1	16µM*	0%	-10%	1%
Cc1ccc(S(=O)(=O)Nc2cccnc2)cc1C	0%	0%	-4%	1%
COc1cc(CSc2nnnn2-c2ccc(C)cc2)cc(OC)c1OC	6.5µM*	0%	-8%	-11%
CCOc1ccc(NC(=O)N2CC=C(c3c[nH]c4ccccc34)CC2)cc1	?	8%	-19%	?
CCC(=O)N1c2ccc(S(=O)(=O)N3CCN(c4cc(C)ccc4C)CC3)cc2CC1C (stereo not given)	16µM*	-1%	6%	2%
O=C(N/N=C/c1ccc([N+](=O)[O-])o1)C(=O)Nc1ccc(C(=O)O)cc1	5%	0%	-7%	-17%
O=C(Nc1ccccc1Sc1ccccc1)c1cnn2c1NC(=C1CC1)C=C2C(F)(F)F	.	.	.	27%
O=C(CSc1nc(-c2ccccc2)nc2c1CCCC2)c1ccc(F)cc1	15%	0%	14%	0%
Cn1cc(CCNC(=O)CC2C(=O)NCCN2Cc2cccc(Oc3ccccc3)c2)cn1 (stereo not given)	15µM*	0%	6%	-3%
Cc1c(C(=O)N(C)C)sc2c1c(=O)n(-c1ccc(Cl)c(Cl)c1)c(=O)n2CC(=O)N1CCCCC1C (stereo not given)	.	0%	0%	-7%
SMILES	Nrf2 block	Nrf2 ARE act	A549 tox	Pin1 inhibitor
COc1ccc(-c2nc3cccc(OC)c3c(=O)n2Cc2ccccc2)cc1COc1ccc(NC(C)=O)cc1	-15%	.	-13%	?
CCCC[C@@H]1CCCO[C@@](C(=O)NCc2ccccc2)(C(F)(F)F)C1	-3%	.	6%	?
CC(=O)N1c2ccc(S(=O)(=O)N3CCC(C(=O)Nc4cccc(F)c4)CC3)cc2CC1C (stereo not given)	16µM*	2%	-9%	-5%
COC(=O)c1c(NC(=O)/C=C/C(=O)O)sc(C)c1-c1ccc(C)cc1	?	20µM*	-26%	-2%
COc1cccc(N2C(=O)c3ccccc3C2=O)n1	4%	.	6%	0%
O=C1C(Oc2ccccc2)C(c2cccs2)N1Cc1ccc2c(c1)OCO2 (stereo not given)	-21%	0%	-7%	10%
O=C(/C=C/c1ccc(S(=O)(=O)N2CCOCC2)cc1)Nc1cc(F)ccc1F	-8%	9%	1%	6%
CC(C)Cn1c(N)c(C(=O)CSc2nc3ncc(Cl)cc3[nH]2)c(=O)n(C)c1=O	12µM*	4%	?	23%
COc1ccc2c(c1)CCc1c(C(=O)Nc3ccn(Cc4ccc(C)cc4)n3)noc1-2	16µM*	0%	-25%	2%
O=C(CSc1nnc(-c2c[nH]c3ccccc23)o1)N1c2ccccc2CCc2ccccc21	12µM*	0%	-26%	11%
CC(=O)N1c2c(cc(Br)cc2S(=O)(=O)N2CCN(c3cc(C)ccc3C)CC2)CC1C (stereo not given)	-10%[9.27 µM]	0%	9%	8%
COc1cc(OC)c2ccc(=O)oc2c1C(CCN1CCOCC1)c1ccc2c(c1)OCO2 (stereo not given)	12%	4%	?	1%
O=C(NCc1nnc(-c2cc3ccccc3[nH]2)o1)c1ccccc1	8%	.	-2%	3%
CCN(CC)C(=O)N1CCN(C)CC1	13µM*	0%	16%	-23%
COc1ccc(CNC(=O)c2cc3c(=O)n(C)c4ccccc4c3n2C)c(OC)c1	3%	-1%	-2%	-4%
O=S1(=O)C=C(SCc2cccc(Cl)c2)Nc2ccccc21	21µM*	-1%	0%	2%
COc1ccc(NC(=O)C2CCC(N3C(=O)C4C5C=CC(C5)C4C3=O)CC2)cc1 (stereo not given)	-9%	0%	-3%	-1%
COc1ccc(-c2noc(CCCC(=O)NCCc3ccccc3)n2)cc1OC	23µM*	-1%	-3%	5%
O=C(N/N=C\c1ccco1)Nc1cccc(Cl)c1	?	5µM*	-8%	-4%
Cc1ccc(-c2cc(-c3ccco3)c3c(N)c(C(=O)NN)oc3n2)cc1	8.2µM*	5%	-19%	?
Cc1cc(C(=O)CN2C(=O)c3ccccc3S2(=O)=O)c(C)n1-c1ccccc1	?	-2%	-7%	?
Cc1nc(NC(=O)/C=C/c2ccccc2)n[nH]1	-2%	7.1µM*	-13%	0%
O=C(Cn1c(=O)oc2cc(S(=O)(=O)N3CCCCCC3)ccc21)Nc1ccc(F)cc1F	-4%	16%	2%	1%
COc1cc2c(cc1OC)C(c1ccc(-c3ccc(Cl)cc3Cl)o1)=NCC2	?	4%	?	5%
O=C1C[C@@H](c2ccccc2Cl)N1S(=O)(=O)c1ccccc1[N+](=O)[O-]	3%	.	-2%	-9%
CC(=O)OCC(=O)C1(O)CCC2C3CC(C)C4=CC(=O)C=CC4(C)C3=CCC21C (stereo not given)	2.1µM*	3%	3%	-8%
